An excerpt weighted towards active compounds, which were near 2.3% of everything screened.
CHO-K1 Ca PAM – M1 PAM counterscreen hit in parental CHO-K1 cells. ATP EC20, Fluo-8 calcium fluorescence; 0% at ATP EC20, 100% at ATP max. activation, % at 3 µM. 360,000 compounds, 0.02% hits. AID 602247;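 active = activation above the run cutoff, the mean activation of all test compounds plus 3 SD, cut at about 40% in these data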;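 also: peak over basal fluorescence ratio in a 140 s read after ATP addition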
CHO-K1 Ca antag – nonselective inhibitor or artifact in parental CHO-K1 cells | 360,000 compounds, 0.6% hits | inhibition, % at 3 µM | AID 602250 | ATP-induced calcium, Fluo-8 fluorescence;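 active = inhibition above a per-plate cutoff, the plate's mean sample inhibition plus 3 SD, cut at about 24% in these data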
M1 PAM – human CHRM1 positive allosteric modulation; CHO-K1 hM1, Fluo-8 calcium fluorescence, ACh EC20; 0% = ACh EC20, 100% = maximal ACh; activation, % at 3 µM; 360,000 compounds, 0.088% hits; in the data active = activation above about 19%, passing the limit was not always enough
Target sequence (P11229 whole entry, looked up): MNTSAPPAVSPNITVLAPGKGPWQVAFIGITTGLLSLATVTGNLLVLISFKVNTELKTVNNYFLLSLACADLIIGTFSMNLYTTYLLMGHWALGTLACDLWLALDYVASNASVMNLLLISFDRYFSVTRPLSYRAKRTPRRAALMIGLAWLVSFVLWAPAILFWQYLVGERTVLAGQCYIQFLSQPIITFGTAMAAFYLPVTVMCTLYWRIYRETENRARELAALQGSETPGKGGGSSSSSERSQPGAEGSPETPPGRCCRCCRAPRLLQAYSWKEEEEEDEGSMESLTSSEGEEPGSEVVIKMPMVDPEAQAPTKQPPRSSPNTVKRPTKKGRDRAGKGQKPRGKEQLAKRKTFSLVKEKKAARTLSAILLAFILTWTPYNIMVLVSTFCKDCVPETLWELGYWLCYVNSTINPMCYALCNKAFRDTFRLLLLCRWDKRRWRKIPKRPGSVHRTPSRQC
CHRM1 antagonist – blocks human M1 muscarinic receptor; P11229; CHO-K1 hM1, Fluo-8 calcium fluorescence, ACh EC80 antagonist; inhibition, % at 3 µM; 360,000 compounds, 1.3% hits;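 active = percent inhibition above its own plate's cutoff, namely the mean of that plate's compound wells plus 3 SD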;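 also: peak over basal fluorescence ratio during 140 s after agonist addition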
CHRM1 agonist – activates human CHRM1 receptor; activation, % at 3 µM; CHO-K1 hM1, Fluo-8 calcium fluorescence, agonist mode; 0% DMSO, 100% acetylcholine EC100; P11229; 360,000 compounds, 0.33% hits;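 active = activation above the run's mean compound activation plus 3 SD, cut at about 16% in these data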;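 also: peak over basal fluorescence ratio within a 140 s kinetic read after compound addition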
CHO-K1 Ca ag – M1 agonist counterscreen hit in parental CHO-K1 cells. activation, % at 3 µM. Fluo-8 calcium fluorescence; scaled to maximal ATP response, vehicle zero. 360,000 compounds, 0.48% hits; in the data active = activation above about 15%;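 also: untransfected CHO-K1 host cells lacking M1 receptor as counterscreen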
Of the large screens only hits and unclear results are named; the others gave an inactive call.

Cc1cc([N+](=O)[O-])ccc1NCc1ccc2c(c1)OCCO2	none
CCCCNc1c(-c2ccc(OC)c(SC(C)CC)c2)nc2ccc(C)cn12 (stereo unspecified)	CHRM1 antagonist 37
CC(C)c1ccc(/C=C2\SC(=O)N(CC(=O)NC3C=CS(=O)(=O)C3)C2=O)cc1 (stereo unspecified)	CHRM1 antagonist 43
Cc1ccc2c(c1)C1CN(C)CCC1N2S(=O)(=O)c1cc(C(F)(F)F)ccc1Cl (stereo unspecified)	none
Cc1cc(-c2ccc(C)c(S(=O)(=O)NCC3CCN(Cc4ccc(F)cc4)CC3)c2)on1	none
Cc1csc(NC(=O)CSc2nnc(Cn3c(=O)sc4ccccc43)n2-c2ccccc2)n1	none
Cc1ccc(S(=O)(=O)N(C)C[C@H]2OCc3cnnn3CCCC(=O)N([C@@H](C)CO)C[C@H]2C)cc1	none
COc1cccc(N2C(=O)C3CCCN3C2c2cccs2)c1 (stereo unspecified)	CHRM1 agonist 18
Cc1ccc([N+](=O)[O-])c(OCCCN2CCC(Cc3ccccc3)CC2)c1	CHRM1 antagonist 76
CCOC(=O)C1CCCN(CCC(=O)Nc2ccc(C)c(C)c2)C1 (stereo unspecified)	none
COc1ccc(C(O)(CCc2ccccc2)CCN2CCCCC2)cc1 (stereo unspecified)	CHRM1 antagonist 84
CCOC(=O)c1sc(NC(=O)Nc2ccc(Cl)cc2)cc1C	CHO-K1 Ca antag 46.3, CHRM1 antagonist 52.0
COc1ccc(CN(C)S(=O)(=O)c2nnc(NC(=O)c3cccc(F)c3)s2)cc1	CHO-K1 Ca antag 24
C[C@H](CO)N1C[C@H](C)[C@@H](CN(C)S(=O)(=O)c2cn(C)cn2)Oc2ccc(NC(=O)Cc3ccccc3)cc2C1=O	none
CCOC(=O)CSc1ccc(C(=O)NCCCN2CCOCC2)cc1[N+](=O)[O-]	CHRM1 antagonist 65.0
O=C(NS(=O)(=O)Oc1cccc(Cl)c1Cl)OC[C@@H]1CCCN2CCCCC12 (stereo partly specified)	none
Cc1cc(C)n(-c2ccc(C(=O)N3CCN(S(=O)(=O)c4ccc(Cl)cc4)CC3)cc2)n1	none
COc1ccc(CCNCC(C)c2ccccc2)cc1 (stereo unspecified)	CHRM1 antagonist 35
NC(=O)C1CCN(Cc2ccc(OCc3ccccc3)cc2)CC1	none
COc1ccccc1C(CNC(=O)c1ccc(NS(=O)(=O)c2ccc(F)c(C)c2)cc1)N1CCCC1 (stereo unspecified)	none
O=C1Nc2ccccc2Oc2cc([N+](=O)[O-])cc(Oc3ccccc3)c21	none
C[C@@H](NC(=O)Cn1cnc2c(NCc3ccccc3)ncnc21)c1cccc2ccccc12	CHRM1 agonist 48
Cc1cc(Nc2ccccc2)nn1C(=O)c1ccc(Br)cc1	CHO-K1 Ca antag 25.1
CCN(CC)C1CCN(C(=O)c2ccc(OC3CCN(CCc4ccccc4)CC3)cc2)C1 (stereo unspecified)	CHRM1 antagonist 62.5
CN(C)CCCN1c2ccc3ccccc3c2Sc2cccc(Cl)c21	none
CCN(CC)c1ccc(C2CC(=O)NC3=C2C(=O)CC(C)(C)C3)cc1 (stereo unspecified)	CHRM1 antagonist 25.8
CNC(=O)Nc1ccc2snnc2c1	CHO-K1 Ca antag 26.1
CN(CC(=O)NCC(c1ccco1)N1CCCCC1)S(=O)(=O)c1ccc(Cl)cc1 (stereo unspecified)	none
CCc1ccccc1NC(=O)COC(=O)C1CC(=O)N(c2ccc(F)cc2)C1 (stereo unspecified)	CHO-K1 Ca antag 29
Cc1cc(F)ccc1NCc1ccc([N+](=O)[O-])cc1	CHO-K1 Ca ag 21
COc1ccc(C(=O)NCC(c2ccco2)N2CCc3ccccc32)cc1 (stereo unspecified)	none
O=c1nc(Oc2ccccc2)nc2ncccn12	none
COc1cc(C(=O)NCCOc2cc(C)ccc2C(C)C)cc(OC)c1OC	CHO-K1 Ca ag 15.8
CN(Cc1ccccc1)C1=CC(=[N+]2CCCCC2)CC(C)(C)C1	CHRM1 antagonist 39
Cc1ccc(N2C(=O)c3cccc4c(N)ccc(c34)C2=O)c2cccnc12	CHRM1 agonist 29.0, CHO-K1 Ca ag 22.6
O=C(COC(=O)C1CC2CCCC(C1)C2=O)NNC(=O)c1ccccc1F (stereo unspecified)	none
CC1CCCN(C(=O)N2c3ccccc3Sc3ccccc32)C1 (stereo unspecified)	none
Cc1ccc2ncccc2c1NC(=S)NC(=O)c1ccccc1	none
C[C@@H]1CN([C@H](C)CO)C(=O)CCCn2nncc2CO[C@H]1CN(C)Cc1ccc(-c2ccccc2)cc1	none
COc1ccc(-c2csc(C(C)(O)c3ccc(F)c(F)c3)n2)cc1 (stereo unspecified)	none
CC(C)c1ccc(C(=O)Nc2ccc(S(=O)(=O)NC3=NCCCCC3)cc2)cc1	none
COc1ccc(NC(=O)C(Cl)=C(Cl)Cl)cn1	none
O=C(Nc1ccncc1)c1cc2ccccc2cc1O	CHO-K1 Ca ag 16.1
CCCNC(=S)NC1CCCC1	CHRM1 antagonist 38
CCN1CCN(c2nc3c(c(=O)[nH]c(=O)n3C)n2CCSc2nc3ccccc3s2)CC1	CHRM1 agonist 30
CN(C)CCCN(Cc1ccccc1)C(=S)Nc1ccc(SC(F)F)cc1	CHRM1 antagonist 88
Cc1nn(C)c(C)c1N1C(=O)c2cccc3c(N)ccc(c23)C1=O	CHO-K1 Ca antag 30.8, CHRM1 antagonist 35.1, CHRM1 agonist 90.0, CHO-K1 Ca ag 63.0
COC(=O)c1ccc(CN2CCC(CO)(Cc3ccccc3Cl)CC2)cc1	CHRM1 antagonist 52, CHRM1 agonist 19
CCCCNc1c(-c2ccc(OC)c(SC3CCCCC3)c2)nc2cc(C)ccn12	none
CN(C)N(C(=O)c1cc(-c2cccs2)nn1-c1ccccc1)C1CCS(=O)(=O)C1 (stereo unspecified)	none
CCOC(=O)C1CCCN(CCC(=O)Nc2ccc(Br)cc2)C1 (stereo unspecified)	none
COc1ccc(-c2nn(C)c(=O)[nH]2)cc1	none
CN(/N=C/c1cc([N+](=O)[O-])ccc1O)c1ccccc1	none
CC(=O)Nc1ccc(S(=O)(=O)Nc2ccccc2N2CCOCC2)cc1Cl	none
CCNC(=O)NC(=O)C(C)Sc1nc2ccccc2n1CC(C)C (stereo unspecified)	none
CN(C)CCCN1C(=O)c2cccc3c(Br)ccc(c23)C1=O	none
Oc1ccc(C[C@H]2CN([C@@H](Cc3ccc(O)cc3)CN3CCC[C@@H]3CN3C(=S)NC[C@@H]3Cc3ccccc3)C(=S)N2CCc2ccccc2)cc1	CHO-K1 Ca antag 34.1
COC(=O)c1ccc(S(=O)(=O)NCCc2ccccc2OC)n1C	CHO-K1 Ca ag 18
Cc1ccc(NC(=O)CCC(=O)OCC(=O)c2ccc(Oc3ccc([N+](=O)[O-])cc3)cc2)c(C)c1	CHO-K1 Ca antag 30
